For seven compounds, Potency and outcome results are on record in PubChem BioAssay (Tox21).

Assay [1] is described as follows: qHTS assay to identify small molecule antagonists of the estrogen receptor alpha (ER-alpha) signaling pathway using the BG1 cell line in the presence of 0.1 nM 17-beta-estradiol - cell viability counter screen (AID 1259241). Also: nearly all actives have a fitted effect of over 40% in size. Also: potency is read from the fitted curve at half-maximal effect. Summed up:
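Live-cell protease activity (CellTiter-Fluor fluorescence, 30 min) was read in the same wells after VM7Luc4E2 cells had been exposed to compounds with 0.1 nM 17beta-estradiol for 22 hr at 37C.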

Assay [2] in a line: qHTS assay to identify small molecule antagonists of the androgen receptor (AR) signaling pathway using the MDA cell line in the presence of 0.5 nM R1881 - cell viability counter screen (AID 1259242). Also: nearly all actives have a fitted effect of over 45% in size. Summed up: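 Fluorescence from CellTiter-Fluor, which reports protease activity of live cells, was read 30 min after reagent addition to MDA-kb2 cells that had been incubated 16 hr with compound and 0.5 nM R1881.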

Assay [3] concerns the target Estrogen receptor (Homo sapiens) (UniProt P03372). Put plainly: qHTS assay to identify small molecule antagonists of the estrogen receptor alpha (ER-alpha) signaling pathway using the BG1 cell line in the presence of 0.1 nM 17-beta-estradiol (AID 1259244). Also: nearly all actives have a fitted effect of over 50% in size. In short, it runs like this: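 Quantitative high-throughput screen in VM7Luc4E2 cells: compound plus 0.1 nM E2 (final), 22 h, 37C, 5% CO2; ONE-Glo added, 30 min room temperature, luminescence measured.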

The nature of assay [4]: qHTS assay to identify small molecule phospholipidosis (PLD) inducers (AID 1259344; active = well fitted curve in the direction sought with a large enough effect; an effect the other way counts as inactive or inconclusive). In short, it runs like this:
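HepG2 cells grown on collagen I take up LipidTOX Red while exposed to compound for 24 h; after fixation they are imaged at 20x and pit metrics are extracted.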

A short description of assay [5]: qHTS assay to identify small molecule HDAC inhibitors (AID 1259364). Also: top concentration of the series differs between compounds; nearly all actives have a fitted effect of over 45% in size. In short, it runs like this:
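Endogenous HDAC class I/II activity was measured in wild-type HCT-116 cells by HDAC-Glo luminescence after 2 h compound treatment.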

A short description of assay [6]: qHTS assay to identify small molecule HDAC inhibitors - cell viability counter screen (AID 1259365). Also: series mostly up to about 92 µM; nearly all actives have a fitted effect of over 50% in size. Summed up: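 HCT-116 (wild type), 1,500 cells/well, overnight 37C/5% CO2; compound in DMSO 2hr; CellTiter-Glo 30min RT; luminescence read.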
A short description of assay [7]: qHTS assay to identify small molecule agonists of the sonic hedgehog signaling (Shh) pathway - cell viability counter screen (AID 1259366). Also: nearly all actives have a fitted effect of over 50% in size. Also: potency is read from the fitted curve at half-maximal effect. Summed up:
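CellTiter-Fluor fluorescence read-out, 1 hr at 37C, added after 23hr compound exposure. Cells: 3T3 Gli1-Luc, an NIH/3T3 clone with stably integrated Gli1-Luc reporter, plated 4hr before compound.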

A short description of assay [8]: qHTS assay to identify small molecule agonists of the sonic hedgehog signaling (Shh) pathway (AID 1259368; calls by dose curve;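 also: NIH/3T3-derived 3T3Gli1-Luc cells carrying a stable Gli1-driven firefly luciferase reporter; series mostly up to about 92 µM; nearly all actives have a fitted effect of over 15% in size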). In short, it runs like this:
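Luminescent signal was taken as a measure of Gli1-controlled luciferase expression in stably transfected NIH/3T3-derived cells that had been treated for 24 hr with compounds delivered in DMSO.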

Assay [9] in a line: qHTS assay to identify small molecule antagonists of the sonic hedgehog signaling (Shh) pathway (AID 1259369; calls by dose curve; also: nearly all actives have a fitted effect of over 45% in size; also: potency is read from the fitted curve at half-maximal effect). In short, it runs like this: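 Screening used 3T3Gli1-Luc cells at 2,000 per well, compounds delivered in DMSO, and conditioned medium as agonist stimulus; plates incubated 24hr at 37 C and 5% CO2 before a 30min luciferase step.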
Assay [10] in a line: qHTS assay to identify small molecule agonists of the androgen receptor (AR) signaling pathway in the presence of an antagonist - cell viability counter screen (AID 1259379). Also: nearly all actives have a fitted effect of over 25% in size. Also: potency is read from the fitted curve at half-maximal effect. In short, it runs like this:
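In MDA-kb2 cells (human breast carcinoma, MMTV-luciferase), compounds at 15 concentrations plus 3.0uM nilutamide; 16 hr, 37C, 0% CO2; CellTiter-Fluor fluorescence read for viability.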

The nature of assay [11]: qHTS assay to identify small molecule agonists of the estrogen receptor beta (ER-beta) signaling pathway - cell viability counter screen (AID 1259380). Also: nearly all actives have a fitted effect of over 30% in size. Summed up:
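Viability of ER-beta-UAS-bla HEK293T cells was determined by CellTiter-Glo luminescence following 16 hr treatment with test compounds at 37C.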

A short description of assay [12]: qHTS assay to identify small molecule antagonists of the estrogen receptor beta (ER-beta) signaling pathway - cell viability counter screen (AID 1259382). Also: series mostly up to about 92 µM; nearly all actives have a fitted effect of over 55% in size. In short, it runs like this: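 Tox21 10K library tested in qHTS format on ER-beta-bla HEK293T cells stimulated with 1nM E2; 16 hr treatment at 37C. Same-well CellTiter-Glo luminescence served as the cell viability measure.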

Assay [13] concerns the target Estrogen receptor (Homo sapiens) (UniProt P03372). In words: qHTS assay to identify small molecule agonists of the estrogen receptor alpha (ER-alpha) signaling pathway in the presence of an antagonist (AID 1259383; calls by dose curve; also: top concentration of the series differs between compounds; nearly all actives have a fitted effect of over 15% in size). Summed up: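 In VM7Luc4E2 cells, 4,000 per well, compounds at 15 concentrations were co-incubated 22hr at 37C with 10.0nM final ICI-182,780. Luminescence from the stably transfected 4×ERE-luciferase reporter was recorded 30min after ONE-Glo addition.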

The nature of assay [14]: qHTS assay to identify small molecule agonists or antagonists of the thyroid stimulating hormone receptor (TSHR) signaling pathway - wild type cell line counter screen (AID 1259384; calls by dose curve). Summed up: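 Wild-type HEK293 cells were plated 18 h at 37 C/5% CO2, pin-dosed with compound plus Ro20-1724 medium, held 30 min at room temperature, then given cAMP-d2 and anti-cAMP-cryptate; fluorescence was read after 1 h. Fifteen concentrations, triplicate.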

The target in assay [15] is Thyrotropin receptor (Homo sapiens) (UniProt P16473). Put plainly: qHTS assay to identify small molecule antagonists of the thyroid stimulating hormone receptor (TSHR) signaling pathway (AID 1259385; calls by dose curve; also: nearly all actives have a fitted effect of over 20% in size). Summed up: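 TSHR-HEK293 cells were plated and held 18 h at 37C/5% CO2, then given compound plus Ro20-1724 and stimulated with TSH at 1.5 ng/mL final. After 30 min at room temperature, cAMP was detected with cAMP-d2/anti-cAMP-cryptate (1 h) by fluorescence.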

The nature of assay [16]: qHTS assay to identify small molecule antagonists of the sonic hedgehog signaling (Shh) pathway - cell viability counter screen (AID 1259367). Also: nearly all actives have a fitted effect of over 55% in size. Also: potency is read from the fitted curve at half-maximal effect. Summed up:
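After a 4 hr settling period, 3T3 Gli1-Luc cells were treated with DMSO-dissolved chemicals and conditioned medium, kept 24 hr at 37C in 5% CO2, and assayed for viability by CellTiter-Fluor fluorescence following 1 hr reagent incubation.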

Assay [17] addresses Estrogen receptor beta (Homo sapiens) (UniProt Q92731). In words: qHTS assay to identify small molecule agonists of the estrogen receptor beta (ER-beta) signaling pathway (AID 1259377; active = well fitted activation curve with a large enough effect in the signal ratio in the repeat runs, not every such curve was filed as active; the % refers to the signal ratio). Summed up: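 Beta-lactamase reporter readout: fluorescence of LiveBLAzer B/G FRET substrate after 2 h at room temperature, following 16 h compound treatment of ER-beta-UAS-bla HEK293T cells at 37C in 2% charcoal-stripped FBS medium.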

Assay [18] shares this target. Put plainly: qHTS assay to identify small molecule antagonists of the estrogen receptor beta (ER-beta) signaling pathway (AID 1259378; active = well fitted inhibition curve with a large enough effect in the signal ratio in the repeat runs, not every such curve was filed as active; the % refers to the signal ratio). In short, it runs like this:
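ER-beta-UAS-bla HEK293T (GripTite) cells in 2% charcoal-stripped FBS medium were preincubated 6 hr at 37C, dosed with compound, then stimulated with 1 nM E2 (final) for 16 hr; beta-lactamase reporter read by B/G FRET fluorescence after 2 hr substrate loading.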

Values joined by “and” are separate entries in the source; they are usually repeats but may differ in a detail not shown here. Equal values may be shown once. Records with an inconclusive call do not appear. The source holds several records for some structures; these can differ, active in one and inactive in another. Active and inactive are the calls of the source. Unless noted, calls follow the shape of the dose curve; as a rule, active = well fitted curve in the direction sought with a large enough effect in the repeat runs; inconclusive = weak or mixed curves; inactive = no such curve, though single readings can be large; an effect the other way counts as inactive or inconclusive.

Chain of Thyrotropin receptor (Homo sapiens) (P16473 whole entry, looked up): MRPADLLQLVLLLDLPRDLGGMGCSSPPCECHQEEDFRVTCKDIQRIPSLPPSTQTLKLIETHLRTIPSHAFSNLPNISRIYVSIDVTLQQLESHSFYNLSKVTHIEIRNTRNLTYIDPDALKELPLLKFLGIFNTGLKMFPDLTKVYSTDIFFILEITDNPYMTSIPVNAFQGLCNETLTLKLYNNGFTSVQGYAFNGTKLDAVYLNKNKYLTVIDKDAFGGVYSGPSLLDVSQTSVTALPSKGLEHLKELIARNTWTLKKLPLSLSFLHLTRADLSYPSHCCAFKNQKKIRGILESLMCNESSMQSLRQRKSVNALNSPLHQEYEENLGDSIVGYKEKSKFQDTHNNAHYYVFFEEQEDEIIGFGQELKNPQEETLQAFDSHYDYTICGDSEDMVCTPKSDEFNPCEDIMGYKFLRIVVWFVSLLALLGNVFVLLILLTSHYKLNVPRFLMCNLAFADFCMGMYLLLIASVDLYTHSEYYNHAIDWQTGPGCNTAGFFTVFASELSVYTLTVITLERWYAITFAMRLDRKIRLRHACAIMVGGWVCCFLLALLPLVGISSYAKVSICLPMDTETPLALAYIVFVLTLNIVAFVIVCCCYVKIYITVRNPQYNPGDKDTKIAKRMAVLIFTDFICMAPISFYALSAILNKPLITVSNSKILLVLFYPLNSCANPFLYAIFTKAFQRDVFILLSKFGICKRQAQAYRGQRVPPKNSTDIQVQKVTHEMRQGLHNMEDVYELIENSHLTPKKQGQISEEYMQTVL
Chain of Estrogen receptor (Homo sapiens) (P03372 whole entry, looked up): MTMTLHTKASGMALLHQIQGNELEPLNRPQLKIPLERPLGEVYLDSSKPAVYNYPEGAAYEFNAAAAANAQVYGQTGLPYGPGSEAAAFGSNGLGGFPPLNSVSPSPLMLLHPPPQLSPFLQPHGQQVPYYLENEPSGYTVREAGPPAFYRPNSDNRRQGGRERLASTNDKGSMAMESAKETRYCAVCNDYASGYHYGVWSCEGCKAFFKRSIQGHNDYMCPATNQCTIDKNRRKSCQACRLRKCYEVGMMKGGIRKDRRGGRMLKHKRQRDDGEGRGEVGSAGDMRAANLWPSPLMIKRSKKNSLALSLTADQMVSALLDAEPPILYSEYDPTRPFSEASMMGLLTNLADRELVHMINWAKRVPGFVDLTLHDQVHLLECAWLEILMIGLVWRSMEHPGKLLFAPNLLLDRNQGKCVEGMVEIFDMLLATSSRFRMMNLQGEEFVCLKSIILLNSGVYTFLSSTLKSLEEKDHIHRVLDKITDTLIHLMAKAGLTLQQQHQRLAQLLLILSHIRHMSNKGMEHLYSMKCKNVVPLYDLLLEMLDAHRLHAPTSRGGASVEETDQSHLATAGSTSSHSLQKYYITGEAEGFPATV
Chain of Estrogen receptor beta (Homo sapiens) (Q92731 whole entry, looked up): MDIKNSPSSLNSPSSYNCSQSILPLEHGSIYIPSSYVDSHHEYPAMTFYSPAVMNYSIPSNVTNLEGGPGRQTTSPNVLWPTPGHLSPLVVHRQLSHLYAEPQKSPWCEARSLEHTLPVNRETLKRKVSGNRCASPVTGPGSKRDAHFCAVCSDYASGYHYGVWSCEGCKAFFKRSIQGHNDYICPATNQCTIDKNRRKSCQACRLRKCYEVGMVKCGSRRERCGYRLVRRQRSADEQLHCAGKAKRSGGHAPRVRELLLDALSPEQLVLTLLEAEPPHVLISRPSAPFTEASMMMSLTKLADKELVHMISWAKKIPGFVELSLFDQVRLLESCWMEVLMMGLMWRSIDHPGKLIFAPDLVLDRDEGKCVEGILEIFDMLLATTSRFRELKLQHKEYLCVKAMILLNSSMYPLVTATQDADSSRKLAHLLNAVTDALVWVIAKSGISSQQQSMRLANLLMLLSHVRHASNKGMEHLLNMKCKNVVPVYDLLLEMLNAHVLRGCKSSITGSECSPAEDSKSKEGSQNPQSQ

On to `NS(=O)(=O)c1cc(C(=O)O)c(NCc2ccco2)cc1Cl`, for which the Potency entry in [1], in assay [2], in assay [3], in assay [5], in assay [7] and in assay [9] was “inactive” each time. The Potency entry in [10], in assay [11], in assay [12] and in assay [13] was “inactive” in each case. The compound was classed as inactive in assay [4], in [6], in assay [8], in assay [14] and in assay [15].

As for `O=C(O)c1[nH]n(-c2ccc(S(=O)(=O)O)cc2)c(=O)c1N=Nc1ccc(S(=O)(=O)O)cc1`, the Potency in assay [1] is 48.7 µM (active) and 28.6 µM (active); in assay [7], 27.4 µM (active) and 25.5 µM (active); in assay [16] it was 30.7 µM (active) and 25.5 µM (active); in assay [9], “inactive and 57.1 µM (active)”; in assay [10] it was 23.7 µM (active) and 54.6 µM (active) and 28.6 µM (active). Besides, the Potency result in assay [3], in assay [5], in assay [11], in assay [12] and in assay [13] was “inactive” throughout. The call in assay [4], in [6], in assay [8], in assay [14] and in [15] was inactive.

For `Nc1ccc(C(=O)O)cc1`, the Potency result in [1], in [2], in assay [3], in assay [5], in assay [7] and in assay [9] was “inactive” in each case. Moreover, the Potency entry in assay [18], in assay [10], in assay [11], in assay [12] and in [13] was “inactive” each time. Also, the call in assay [4], in [6], in assay [8], in assay [17], in [14] and in assay [15] was inactive.

For the compound `Nc1ccc(S(=O)(=O)Nc2nccs2)cc1`, the Potency result in assay [1], in [2], in assay [3], in [5], in assay [7] and in assay [9] was “inactive” each time. Further, the Potency entry in assay [10], in [11], in assay [12] and in [13] was “inactive” in each case. For the same compound, the outcome in [4], in assay [6], in assay [8], in assay [14] and in [15] was inactive.

With `O=NO`, the Potency result in assay [1], in assay [2], in assay [5], in assay [7], in assay [16] and in assay [9] was “inactive” in each case. The Potency result in assay [10], in assay [11] and in assay [12] was “inactive” throughout. Also, the compound was called inactive in [6], in assay [8], in assay [14] and in [15].

As for `CCCC(CCC)C(=O)O`, the Potency entry in assay [1], in assay [2], in [3], in assay [5], in assay [7] and in assay [9] was “inactive” each time. In addition, the Potency result in [10], in assay [11], in [12] and in assay [13] was “inactive” throughout. Also, the result in assay [4], in assay [6], in assay [8], in assay [14] and in assay [15] was inactive.

Consider `CCCCCCCCCCCCCCCC(=O)O`, for which the Potency result in [1], in [2], in assay [5], in assay [7], in assay [16] and in assay [9] was “inactive” each time. The Potency entry in assay [18], in [10], in assay [11] and in assay [12] was “inactive” in each case. Also, the outcome in assay [4], in assay [6], in [8], in [17], in [14] and in assay [15] was inactive.
